PubChem BioAssay (EPA / NIEHS)
Activity calls are given as the source filed them. The calls were made as follows: active = hit-call score of the fitted dose curve at least 0.9, where 1 is the maximum; inactive = score below 0.9.

Assay: CEETOX_H295R_CORTISOL: CeeTox H295R High-throughput Steroidogenesis Assay for Cortisol (AID 2283438);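 also: cortisol secreted into medium quantified by LC-MS/MS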
Conditions: actives raise or lower the signal
How it was run: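 Steroidogenesis in H295R, per modified OECD 456: 48 h forskolin (10 uM), then 48 h exposure, 0.1% DMSO. Cortisol by extraction and tandem MS; viability by MTT (570/650 nm); cytotoxic chemicals diluted and re-tested.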
In the case of `CC1(C)[C@H](C(=O)OCc2cccc(Oc3ccccc3)c2)[C@@H]1C=C(Cl)Cl`, the outcome is reported as “inactive”. For `Nc1ccc(F)c([N+](=O)[O-])c1`, the outcome was “inactive”. For `Cc1ccc2n[nH]nc2c1`, the outcome was “inactive”. In the case of `COc1cc2ncnc(Nc3cccc(Cl)c3)c2cc1OC`, the outcome is reported as “inactive”. In the case of `C=CC(C)(C)O`, the outcome is reported as “inactive”. For `Nc1cc([N+](=O)[O-])ccc1Cl`, the outcome was “inactive”. In the case of `C#C[C@]1(O)CC[C@H]2[C@@H]3CCC4=Cc5oncc5C[C@]4(C)[C@H]3CC[C@@]21C`, the AC50 is reported as 3.34 µM (active). With `O=C(O)C[C@H](O)C[C@H](O)/C=C/c1c(C2CC2)nc2ccccc2c1-c1ccc(F)cc1` the outcome was “inactive”. In the case of `Cc1cccc(C)c1C`, the outcome is reported as “inactive”.

Assay: CEETOX_H295R_DOC: CeeTox H295R High-throughput Steroidogenesis Assay for DOC (AID 2283439)
Conditions: actives raise or lower the signal
How it was run: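 H295R, fsk 10 uM ×48 h pre, cmpd ×48 h (0.1% DMSO). Media → MTBE extr. → LC-MS/MS, DOC. Bidirectional fit vs DMSO; MTT viability same wells, re-test diluted if <70%.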
For `CC1(C)[C@H](C(=O)OCc2cccc(Oc3ccccc3)c2)[C@@H]1C=C(Cl)Cl`, the outcome was “inactive”. In the case of `Nc1ccc(F)c([N+](=O)[O-])c1`, the outcome is reported as “inactive”. With `Cc1ccc2n[nH]nc2c1` the outcome was “inactive”. With `COc1cc2ncnc(Nc3cccc(Cl)c3)c2cc1OC` the AC50 was 0.496 µM (active). For `C=CC(C)(C)O`, the outcome was “inactive”. For `Nc1cc([N+](=O)[O-])ccc1Cl`, the outcome was “inactive”. With `C#C[C@]1(O)CC[C@H]2[C@@H]3CCC4=Cc5oncc5C[C@]4(C)[C@H]3CC[C@@]21C` the outcome was “inactive”. In the case of `O=C(O)C[C@H](O)C[C@H](O)/C=C/c1c(C2CC2)nc2ccccc2c1-c1ccc(F)cc1`, the AC50 is reported as 0.0331 µM (active). For `Cc1cccc(C)c1C`, the outcome was “inactive”.

Assay: CEETOX_H295R_ESTRADIOL: CeeTox H295R High-throughput Steroidogenesis Assay for Estradiol (AID 2283440);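 also: estradiol secreted into medium quantified by LC-MS/MS after dansyl derivatisation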
Conditions: actives raise or lower the signal
How it was run: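 Estradiol in spent medium measured by LC-MS/MS after dansyl chloride derivatisation. Forskolin-primed (10 uM, 48 h) human adrenal H295R cells received test chemical 48 h at 0.1% DMSO; concentrations lowered until MTT viability >/=70%.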
In the case of `Nc1ccc(F)c([N+](=O)[O-])c1`, the outcome is reported as “inactive”. For `Cc1ccc2n[nH]nc2c1`, the outcome was “inactive”. With `COc1cc2ncnc(Nc3cccc(Cl)c3)c2cc1OC` the outcome was “inactive”. In the case of `C=CC(C)(C)O`, the outcome is reported as “inactive”. With `C#C[C@]1(O)CC[C@H]2[C@@H]3CCC4=Cc5oncc5C[C@]4(C)[C@H]3CC[C@@]21C` the AC50 was 5.57 µM (active).

Assay: CEETOX_H295R_ESTRONE: CeeTox H295R High-throughput Steroidogenesis Assay for Estrone (AID 2283441);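 also: estrone secreted into medium measured by LC-MS/MS after dansyl derivatization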;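 as to AC50: human adrenal H295R cells prestimulated with forskolin for two days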
Conditions: actives raise or lower the signal
How it was run: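 Forskolin-stimulated H295R cells are treated 48 h with chemical, and estrone in the medium is measured by LC-MS/MS. Activity is fitted in both directions relative to DMSO controls, with chemicals diluted until MTT viability reaches at least 70%.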
For `Nc1ccc(F)c([N+](=O)[O-])c1`, the outcome was “inactive”. With `Cc1ccc2n[nH]nc2c1` the outcome was “inactive”. With `COc1cc2ncnc(Nc3cccc(Cl)c3)c2cc1OC` the outcome was “inactive”. For `C=CC(C)(C)O`, the outcome was “inactive”. With `C#C[C@]1(O)CC[C@H]2[C@@H]3CCC4=Cc5oncc5C[C@]4(C)[C@H]3CC[C@@]21C` the AC50 was 3.42 µM (active).
